ABCB6 inh MLPCN: ABCB6 transporter inhibitors, primary screen, K562-ABCB6 cells, flow cytometry, MLPCN library | ATP-binding cassette sub-family B member 6 (Homo sapiens), Q9NP58 | K562-ABCB6 porphyrin accumulation, 1 h; hits give low values | fluorescence ratio to DMSO, % at 10 µM | 360,000 tested, 0.19% active;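 active = fluorescence ratio to DMSO below 75%, the collection mean minus 3 SD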;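 also: signal is porphyrin accumulated inside mitochondria; lower ratio means ABCB6 inhibition with less porphyrin fluorescence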
Target sequence (Q9NP58 whole entry, looked up): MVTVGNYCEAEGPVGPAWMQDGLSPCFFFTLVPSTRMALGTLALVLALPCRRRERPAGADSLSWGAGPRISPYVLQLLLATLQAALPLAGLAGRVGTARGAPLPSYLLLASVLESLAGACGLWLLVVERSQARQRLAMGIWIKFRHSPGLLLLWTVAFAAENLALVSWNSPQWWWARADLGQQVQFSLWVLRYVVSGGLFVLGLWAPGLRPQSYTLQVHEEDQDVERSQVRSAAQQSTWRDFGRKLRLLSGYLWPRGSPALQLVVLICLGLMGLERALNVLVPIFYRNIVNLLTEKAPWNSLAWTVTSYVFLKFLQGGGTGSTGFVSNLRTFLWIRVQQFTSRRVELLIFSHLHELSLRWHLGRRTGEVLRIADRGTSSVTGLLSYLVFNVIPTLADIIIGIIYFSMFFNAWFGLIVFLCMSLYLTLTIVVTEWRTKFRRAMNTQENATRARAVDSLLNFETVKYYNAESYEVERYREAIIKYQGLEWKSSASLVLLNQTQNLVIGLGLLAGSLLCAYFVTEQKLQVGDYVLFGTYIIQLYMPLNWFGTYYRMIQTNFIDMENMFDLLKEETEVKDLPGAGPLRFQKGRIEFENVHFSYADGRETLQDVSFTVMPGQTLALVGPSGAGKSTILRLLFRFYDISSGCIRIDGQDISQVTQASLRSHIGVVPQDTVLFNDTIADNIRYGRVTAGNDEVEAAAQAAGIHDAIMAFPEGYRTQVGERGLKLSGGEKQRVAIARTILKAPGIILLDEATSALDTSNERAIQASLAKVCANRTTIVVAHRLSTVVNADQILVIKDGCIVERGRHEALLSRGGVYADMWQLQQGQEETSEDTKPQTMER
Exocytosis inh: LAMP-1 surface exposure blockers, TALL-104 cells – cell-based, flow cytometry, MLPCN library, primary screen | TALL-104 LAMP-1 surface exposure; cells stimulated with thapsigargin and PMA | inhibition, % at 10 µM | 360,000 tested, 0.66% active;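 active = inhibition above about 55%, limit read from the data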
PG9 Ab binder: binders of HIV-1 gp120 antibody PG9, primary screen, biochemical, TR-FRET; HIV-1 gp120 / PG9 antibody interaction; inhibition, % at 6.7 µM; AID 624416, 2012; TR-FRET gp120-PG9 antibody binding; 360,000 tested, 0.43% active; in the data active = inhibition above about 8.5%
Rev-erbA mod: modulators of Rev-erb alpha DNA binding, primary screen, biochemical, FITC-DNA, fluorescence polarization, uHTS; Nuclear receptor subfamily 1 group D member 1 (Homo sapiens), P20393; AID 1259318, 2017; Rev-erbα–FITC-DNA binding, 90 min; activity, % at 10 µM; 370,000 tested, 0.79% active;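 active = activity above about 14%, limit read from the data; passing the limit was not always enough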
VLA-4 inh: inhibition in human VLA-4 binding assay, primary screen, VLA-4 allosteric modulator project, MLPCN library, flow cytometry, VLA-4 expressing cells; inhibition, % (about 7 µM as worked out from the volumes in the protocol); AID 2557, 2010; Integrin alpha-4 (Homo sapiens), P13612; ligand binding flow cytometry; 330,000 tested, 0.2% active; in the data active = inhibition above about 50%
Of the large screens only hits and unclear results are named; the others gave an inactive call. Hits are enriched below; roughly 2% of the tested compounds scored in any of these assays.

CC(COc1cccc([N+](=O)[O-])c1)CN1CCC(C(O)(c2ccccc2)c2ccccc2)CC1 (stereo not drawn)	none (no result: ABCB6 inh MLPCN, Exocytosis inh, PG9 Ab binder, VLA-4 inh)
CC1(c2nnnn2C2CCCCC2)CSCC(=O)N1CCc1ccc(O)cc1 (stereo not drawn)	none (no result: ABCB6 inh MLPCN, Exocytosis inh, PG9 Ab binder, VLA-4 inh)
CCCCc1ccc2nc(NC(=O)c3ccco3)sc2c1	none (no result: ABCB6 inh MLPCN, Exocytosis inh, PG9 Ab binder, VLA-4 inh)
Cc1ccc2c(c1C)-c1c(ccc(C)c1C)C(=O)C2=O	Exocytosis inh 105.9 (no result: VLA-4 inh)
Cc1c(NC(=O)C2CCCN(S(=O)(=O)c3ccc(F)cc3)C2)c(=O)n(-c2ccccc2)n1C (stereo not drawn)	none (no result: ABCB6 inh MLPCN, Exocytosis inh, PG9 Ab binder, VLA-4 inh)
CCCCN(C(=O)C1CC(=O)N(CCc2ccc(OC)c(OC)c2)C1)c1c(N)n(CCCC)c(=O)[nH]c1=O (stereo not drawn)	none
COc1ccc(-c2ccc3c(n2)CCCN3S(=O)(=O)c2ccc(C(F)(F)F)cc2)cc1	none (no result: ABCB6 inh MLPCN, Exocytosis inh, VLA-4 inh)
COc1ccc(CS(=O)(=O)/C(Cl)=C(/Cl)C(=O)Nc2ccc(OC)nc2)cc1	Exocytosis inh 84.4 (no result: PG9 Ab binder, Rev-erbA mod)
O=C(COC(=O)C1CCC1)Nc1ccccc1Sc1ccccc1	none
Cn1c(=O)c2c(SCC(=O)Nc3ccccc3F)nc(C3CC3)nc2n(C)c1=O	none
CC1(C)CC[C@]2(C(=O)O)CC[C@]3(C)C(=CCC4[C@@]5(C)CC[C@H](O)C(C)(C)C5CC[C@]43C)C2C1 (stereo partly drawn)	Exocytosis inh 55.7
CCCc1c(Cc2cccc(F)c2)ncn1CCc1ccccc1OC	none (no result: ABCB6 inh MLPCN, Exocytosis inh, VLA-4 inh)
O=C1C(Cl)=C(NCCN2CCCCC2)C(=O)c2ccccc21	Exocytosis inh 56.2 (no result: PG9 Ab binder, Rev-erbA mod)
CCOc1ccc(/C(O)=C2/C(=O)C(=O)N(CCOCCO)C2c2cccnc2)cc1 (stereo not drawn)	PG9 Ab binder 9.0
C=CS(=O)(=O)c1ccc(Oc2ccc(S(=O)(=O)C=C)cc2)cc1	Exocytosis inh 88.8
COc1ccc(OC)c2cc3ccccc3cc12	Exocytosis inh 103.5 (no result: VLA-4 inh)
CN(c1ccc(OCC(=O)OCC(=O)c2c(N)n(C)c(=O)n(C)c2=O)cc1)S(=O)(=O)c1ccc2ccccc2c1	Exocytosis inh 69.2
COc1ccccc1-n1c([S-])c(C(=O)Nc2ccccc2C(F)(F)F)[n+]2ccc(C(=O)NCCO)cc12	Exocytosis inh 63.3
CN(C)C(=O)COC(=O)c1ccccc1Sc1ccccc1C#N	none
O=C1CCC[C@H]2Cc3nc4ccccc4cc3C[C@]23CCCN13	none (no result: ABCB6 inh MLPCN, Exocytosis inh, PG9 Ab binder, VLA-4 inh)
Cc1sc2nc(-c3cccnc3)[nH]c(=O)c2c1-c1ccccc1	none
Cc1ccc(OCCN2C(=O)C(=O)c3cc(C)ccc32)cc1	Exocytosis inh 71.7
CCOC(=O)N1CCC(NC(=O)CCC(=O)N2CCOc3ccccc32)CC1	PG9 Ab binder 15.3
N#CC(C#N)=C1C=CC=CN1/C(=C\c1ccccc1Cl)C(=O)c1ccccc1	Exocytosis inh 67.7
O=C1c2ccccc2S(=O)(=O)N1CC(O)COc1ccc(Br)cc1 (stereo not drawn)	ABCB6 inh MLPCN 73.0
CCOC(=O)c1c(C)[nH]c(C(=O)N/N=C/c2ccc(Br)cc2)c1C	ABCB6 inh MLPCN 74.0
COc1cccc(/C=N/NC(=O)c2ccc(-c3ccccc3)cc2)c1O	Exocytosis inh 59.0
O=Cc1cccnc1SCc1ccccc1	Exocytosis inh 64.4
Cc1cc(NC(=O)c2ccc(NS(=O)(=O)c3ccccc3F)cc2)no1	none (no result: ABCB6 inh MLPCN, Exocytosis inh, PG9 Ab binder, VLA-4 inh)
Cc1ccc(CNC(=O)O[C@H]2CC[C@@]34CCCN3C(=O)CCC[C@H]4[C@H]2C)o1	none (no result: ABCB6 inh MLPCN, Exocytosis inh, PG9 Ab binder, VLA-4 inh)
C[C@H]1[C@H](NC(=O)c2ccc(Cl)c(C(F)(F)F)c2)CC[C@@]23CCCN2C(=O)CCC[C@@H]13	none (no result: ABCB6 inh MLPCN, Exocytosis inh, PG9 Ab binder, VLA-4 inh)
CC(C)/C=C1\CC/C(=C\c2ccc(N(C)C)cc2)C1=O	Exocytosis inh 55.8
CC(c1nc2ccccc2[nH]1)n1c(=O)c(-c2cccnc2)nc2ccccc21 (stereo not drawn)	none (no result: ABCB6 inh MLPCN, VLA-4 inh)
Cc1ccc(CN(C)C[C@H]2OCc3cnnn3CCCC(=O)N([C@H](C)CO)C[C@@H]2C)cc1	none (no result: ABCB6 inh MLPCN, Exocytosis inh, VLA-4 inh)
COc1ccc(/C=C(\C#N)C(=O)N2COCC2(C)C)cc1	Exocytosis inh 56.4
COc1cccc(-n2nnnc2SCC(=O)Nc2ccccc2OC)c1	none
O=C1CC(c2cccc(Cl)c2)Cc2nc(N3CCOCC3)ncc21 (stereo not drawn)	none
CCCCn1cnc2c(cnn2-c2ccc(F)cc2)c1=O	none
OCCOc1ccc(CN2CCCC(N3CCN(c4ccc(F)cc4)CC3)C2)cc1 (stereo not drawn)	none
CC(C)OC(=O)CSc1nc(N)c(C#N)c(-c2cccs2)c1C#N	none
Cc1ccc2nc(SCC(=O)N3N=C(c4cccs4)CC3c3ccc(F)cc3)nc(=O)n2c1 (stereo not drawn)	none (no result: VLA-4 inh)
O=C(CCN1C(=O)/C(=C\c2cccc(Br)c2)SC1=S)NCCCN1CCOCC1	Exocytosis inh 75.4
O=C(Cn1nnc(-c2ccc3c(c2)OCO3)n1)NCc1ccccc1	none
O=C(CCN1C(=O)/C(=C/c2ccccc2)SC1=S)NCCCN1CCOCC1	none
O=C(/C=C/c1ccccc1)NNC(=O)C1CC1	ABCB6 inh MLPCN 65.0
C/C=C(\C)C(=O)OC1[C@H](OC(C)=O)C2(CO)C(CC1(C)C)C1=CCC3C4(C)CCC(O[C@@H]5O[C@H](C(=O)O)[C@@H](O[C@@H]6O[C@H](CO)[C@@H](O)[C@H](O)[C@H]6O)[C@H](O)[C@H]5O[C@H]5O[C@H](CO)[C@@H](O)[C@H](O)[C@H]5O)[C@](C)(CO)C4CCC3(C)[C@]1(C)C[C@H]2O (stereo partly drawn)	Exocytosis inh 71.0 (no result: PG9 Ab binder, Rev-erbA mod, VLA-4 inh)
COc1cc(OC)c(-n2cc(-c3ccc(OC)c(OC)c3)[nH]c2=S)cc1Cl	none
COc1ccc(NC(=O)/C(Cl)=C(/Cl)S(=O)Cc2ccccc2)cn1 (stereo not drawn)	ABCB6 inh MLPCN 25.0
COc1ccc(OC)c(NC2c3ccccc3C(=O)N2c2cccnc2)c1 (stereo not drawn)	PG9 Ab binder 8.9
CCN(CC)CCn1c(SCC(=O)Nc2cccc(OC)c2)nc2c(sc3ccccc32)c1=O	Exocytosis inh 69.4
CC(C)n1nnnc1C1(C)Cn2nccc2C(=O)N1Cc1cccc(C(F)(F)F)c1 (stereo not drawn)	none (no result: ABCB6 inh MLPCN, Exocytosis inh, PG9 Ab binder, VLA-4 inh)
CCN(CC)c1ccc(/C=C2/SC(=O)N(C(C)C)C2=O)o1	Exocytosis inh 78.3 (no result: VLA-4 inh)
COc1cccc(CC(=O)N(Cc2ccccc2)c2ccccc2C(=O)Nc2cc(OC)ccc2OC)c1	none (no result: ABCB6 inh MLPCN, Exocytosis inh, PG9 Ab binder, VLA-4 inh)

Assay outcomes (PubChem)
